This is an account of results in PubChem BioAssay (NCI).

About 79,000 compounds went through this panel and 15% of them were active in at least one assay; those are over-represented in the sample as a whole. A number with no mark means an inactive call. Activity calls are given as the source filed them. Cut-off read from the data, not from the text of the source: active = growth inhibition above about 70%; inactive = the rest.

The first experiment in a line: NCI Yeast Anticancer Drug Screen. Data for the cln2 rad14 strain (AID 165).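 Note: 0% = growth equal to vehicle treated cultures.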 To be noted: S. cerevisiae cln2 rad14 strain, at 50.0 µM, stronger effect = higher value. The essentials:
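Strain: cln2 rad14 yeast, altered in cell cycle control and DNA damage repair. Read-out: growth inhibition vs vehicle.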
Turning to `COc1ccc([N+](=O)[O-])cc1`, the growth inhibition is 20.9%.

Turning to `CC(Cl)CN1CCCCC1` (stereo not drawn) (tested in a mixture with another compound), the growth inhibition is 7.75%.

Consider `COc1cc2c(cc1OC)-c1c3c(cc4c1[C@@H](C2)N(C)CC4)OCO3`, for which the growth inhibition is -1.9%.

`O=C(O)[C@H](O)[C@@H](O)C(=O)O.[Pb]`: the growth inhibition is -36.9%.

In the case of `O=C(NCCc1ccccn1)c1ccc2cc(C(=O)N3CC(CCl)c4ccc([N+](=O)[O-])cc43)[nH]c2c1` (stereo not drawn), the growth inhibition is 12.4%.

`CN(C)[C@@H]1C(=O)C(C(N)=O)=C(O)[C@]2(O)C(=O)C3C(=O)c4c(O)ccc(Cl)c4[C@](C)(O)[C@H]3C[C@@H]12` (stereo partly drawn): the growth inhibition was -2.35%.

In the case of `Cc1cc(C)c(O)c(C)c1`, the growth inhibition was 14.4%.

On to `N#CC(N)c1ccccc1` (stereo not drawn), for which the growth inhibition was 1.45%.

`N#Cc1ccccn1`: the growth inhibition is -6.95%.

In the case of `CCCCCCCC/C=C\CCCCCCCC(=O)OCC(COC(=O)CCCCCCC/C=C\CCCCCCCC)OC(=O)N(CCCl)CCCl`, the growth inhibition was 33.6%.

For `COC(=O)C(C)N(CCCl)P1(=O)OCCCN1CCCl` (stereo not drawn), the growth inhibition is 8.7%.

On to `N#CS.N=C=S.O=N[O-].[Co+3].[NH-]CC[NH-].[NH-]CC[NH-]`, for which the growth inhibition was -34%.

Regarding `ClCc1ccccc1`, the growth inhibition is -19.7%.

Consider `CCC1CN(CC(=O)c2ccc(Br)cc2)CCO1` (stereo not drawn), for which the growth inhibition is 20.6%.

Consider `CC(=O)C(C(C)=O)C(C)=O.[Cr]`, for which the growth inhibition is 11.1%.

For `O=C(Cc1nc2ccccc2c(=O)n1-c1c(Cl)cccc1Cl)c1ccncc1`, the growth inhibition is -25.6%.

`CCCCOP(=O)(Nc1ccc(Cl)cc1)OCCCC`: the growth inhibition is 99.2% (active).

For the molecule `CCOS(=O)(=O)c1ccc(C)cc1`, the growth inhibition is -0.95%.

On to `CC(C)=CC1CC(=[N+]=[N-])C(=O)C1(C)C` (stereo not drawn), for which the growth inhibition is 16.9%.

In the case of `Cc1ccc(-n2c(=O)[nH]c3ccccc3c2=O)cc1[N+](=O)[O-]`, the growth inhibition is 23.2%.

For the molecule `O=[N+]([O-])c1ccc2c(c1)[O][Sn]([I])([I])[O]2`, the growth inhibition is 6.7%.

In the case of `O=C(CN1C(=O)C2CCCCC2C1=O)N1CC1` (stereo not drawn), the growth inhibition was 5.85%.

On to `NC1C(=O)NC(=O)NC1=O`, for which the growth inhibition was 15.1%.

For `ClCCN(CCCl)c1ncnc2c1ncn2Cc1ccccc1`, the growth inhibition is -12.6%.

`O=P(N1CCNCC1)(N1CCNCC1)N1CCNCC1`: the growth inhibition is -42.5%.

On to `CCNP(=O)(OCC)OCC`, for which the growth inhibition is 24.4%.

For `COc1cc2c(cc1OC)CC[N+](C)=C2`, the growth inhibition is -2.45%.

As to `CCOP(=S)(Oc1ccccc1[N+](=O)[O-])c1ccccc1` (stereo not drawn), the growth inhibition is 25.8%.

Turning to `NCCn1ccc2ccccc21`, the growth inhibition was 7.35%.

For the molecule `ClC1=C(Cl)C2(Cl)C3C4CC(C5OC45)C3C1(Cl)C2(Cl)Cl` (stereo not drawn), the growth inhibition is 15.5%.

With `OC(Cc1ccccn1)C(Cl)(Cl)Cl` (stereo not drawn), the growth inhibition was -15.6%.

Turning to `O=NC1C(=O)NC(=O)NC1=O`, the growth inhibition is 14.7%.

For `C[C@]12CC[C@H](O)C=C1CC[C@@H]1[C@@H]2CC[C@]2(C)C(c3ccc(=O)oc3)CC[C@]12O` (stereo partly drawn), the growth inhibition is 10.9%.

Turning to `O=[N+]([O-])c1ccc(SC2CCCCCCC2Br)c([N+](=O)[O-])c1` (stereo not drawn), the growth inhibition was -33.6%.

As for `CN(C)/N=C/c1c[nH]c2ccccc12`, the growth inhibition is 0.5%.

Take `CC(=O)OCC1OC(S[As](C)C)C(OC(C)=O)C(OC(C)=O)C1OC(C)=O` (stereo not drawn): the growth inhibition is 10.9%.

Consider `COCC(=O)CP(=O)(OC)OC`, for which the growth inhibition was 18.6%.

As to `OCCC[n+]1cccc2ccccc21`, the growth inhibition was -41.6%.

With `CC1=CC(=Nc2ccc(N(CCCl)CCCl)cc2)C=C(C)C1=O`, the growth inhibition is 13.8%.

A further experiment is described as follows: NCI Yeast Anticancer Drug Screen. Data for the bub3 strain (AID 167). To be noted: S. cerevisiae bub3 mutant strain, at 50.0 µM, stronger effect = higher value. The gist of the method: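 Growth of a checkpoint-deficient yeast mutant is measured after compound exposure. Values represent inhibition relative to vehicle.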
`COc1ccc([N+](=O)[O-])cc1`: the growth inhibition was 1.1%.

For the molecule `CC(Cl)CN1CCCCC1` (stereo not drawn) (tested in a mixture with another compound), the growth inhibition is 3.2%.

As to `COc1cc2c(cc1OC)-c1c3c(cc4c1[C@@H](C2)N(C)CC4)OCO3`, the growth inhibition is -21.7%.

Consider `O=C(O)[C@H](O)[C@@H](O)C(=O)O.[Pb]`, for which the growth inhibition is 6.85%.

With `O=C(NCCc1ccccn1)c1ccc2cc(C(=O)N3CC(CCl)c4ccc([N+](=O)[O-])cc43)[nH]c2c1` (stereo not drawn), the growth inhibition was 2.95%.

Take `CN(C)[C@@H]1C(=O)C(C(N)=O)=C(O)[C@]2(O)C(=O)C3C(=O)c4c(O)ccc(Cl)c4[C@](C)(O)[C@H]3C[C@@H]12` (stereo partly drawn): the growth inhibition was 3.15%.

Regarding `Cc1cc(C)c(O)c(C)c1`, the growth inhibition is -5.25%.

On to `N#CC(N)c1ccccc1` (stereo not drawn), for which the growth inhibition was 14.1%.

In the case of `N#Cc1ccccn1`, the growth inhibition was 3.5%.

Take `CCCCCCCC/C=C\CCCCCCCC(=O)OCC(COC(=O)CCCCCCC/C=C\CCCCCCCC)OC(=O)N(CCCl)CCCl`: the growth inhibition was -24.2%.

With `COC(=O)C(C)N(CCCl)P1(=O)OCCCN1CCCl` (stereo not drawn), the growth inhibition is -20.6%.

`N#CS.N=C=S.O=N[O-].[Co+3].[NH-]CC[NH-].[NH-]CC[NH-]`: the growth inhibition is 50.7%.

Turning to `ClCc1ccccc1`, the growth inhibition was 30.6%.

On to `CCC1CN(CC(=O)c2ccc(Br)cc2)CCO1` (stereo not drawn), for which the growth inhibition is 48.6%.

Consider `CC(=O)C(C(C)=O)C(C)=O.[Cr]`, for which the growth inhibition was -16.1%.

For the molecule `O=C(Cc1nc2ccccc2c(=O)n1-c1c(Cl)cccc1Cl)c1ccncc1`, the growth inhibition was -2.95%.

`CCCCOP(=O)(Nc1ccc(Cl)cc1)OCCCC`: the growth inhibition is 99.4% (active).

For `CCOS(=O)(=O)c1ccc(C)cc1`, the growth inhibition is 8.45%.

Regarding `CC(C)=CC1CC(=[N+]=[N-])C(=O)C1(C)C` (stereo not drawn), the growth inhibition was 4.05%.

Regarding `Cc1ccc(-n2c(=O)[nH]c3ccccc3c2=O)cc1[N+](=O)[O-]`, the growth inhibition is 35.4%.

As for `O=[N+]([O-])c1ccc2c(c1)[O][Sn]([I])([I])[O]2`, the growth inhibition was 1.95%.

With `O=C(CN1C(=O)C2CCCCC2C1=O)N1CC1` (stereo not drawn), the growth inhibition is -6.6%.

For the molecule `NC1C(=O)NC(=O)NC1=O`, the growth inhibition was 4.6%.

For `ClCCN(CCCl)c1ncnc2c1ncn2Cc1ccccc1`, the growth inhibition was -1.95%.

For the molecule `O=P(N1CCNCC1)(N1CCNCC1)N1CCNCC1`, the growth inhibition was 5.45%.

On to `CCNP(=O)(OCC)OCC`, for which the growth inhibition was 7.6%.

On to `COc1cc2c(cc1OC)CC[N+](C)=C2`, for which the growth inhibition was -2.4%.

As for `CCOP(=S)(Oc1ccccc1[N+](=O)[O-])c1ccccc1` (stereo not drawn), the growth inhibition is 18.9%.

Regarding `NCCn1ccc2ccccc21`, the growth inhibition was -0.4%.

For the molecule `ClC1=C(Cl)C2(Cl)C3C4CC(C5OC45)C3C1(Cl)C2(Cl)Cl` (stereo not drawn), the growth inhibition is 9.75%.

`OC(Cc1ccccn1)C(Cl)(Cl)Cl` (stereo not drawn): the growth inhibition is 4.35%.

In the case of `O=NC1C(=O)NC(=O)NC1=O`, the growth inhibition was 11.7%.

Consider `C[C@]12CC[C@H](O)C=C1CC[C@@H]1[C@@H]2CC[C@]2(C)C(c3ccc(=O)oc3)CC[C@]12O` (stereo partly drawn), for which the growth inhibition is 0.05%.

On to `O=[N+]([O-])c1ccc(SC2CCCCCCC2Br)c([N+](=O)[O-])c1` (stereo not drawn), for which the growth inhibition is 8.95%.

Turning to `CN(C)/N=C/c1c[nH]c2ccccc12`, the growth inhibition was -17.7%.

As to `CC(=O)OCC1OC(S[As](C)C)C(OC(C)=O)C(OC(C)=O)C1OC(C)=O` (stereo not drawn), the growth inhibition is 6.4%.

In the case of `COCC(=O)CP(=O)(OC)OC`, the growth inhibition is -14.7%.

For the molecule `OCCC[n+]1cccc2ccccc21`, the growth inhibition was 0.95%.

With `CC1=CC(=Nc2ccc(N(CCCl)CCCl)cc2)C=C(C)C1=O`, the growth inhibition is 8.15%.
